Laboratory results taken from PubChem BioAssay (NCATS).
“And” between values parts separate entries of the source, which are not always exact repeats. Equal values may be shown once. Inconclusive results are not listed. Unmarked numbers belong to inactive results. Calls come from the whole dose curve; as a rule, active = well fitted activation curve with a large enough effect; inconclusive = small, poorly fitted or top-dose-only effect; inactive = no such curve, though single readings can be large or run the other way.

Biological target: Cellular tumor antigen p53 (Homo sapiens) (UniProt P04637)
Test: Primary qHTS for small molecule compounds that upregulate eGFP-tagged delta133p53alpha (in N-terminal) cells. (AID 2060322);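 note: cells pre-induced with doxycycline then dosed without doxycycline; series mostly up to about 56 µM; 0% = DMSO vehicle and 100% = reference activator; nearly all actives have a fitted effect of over 75% in size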
Conditions: NCI-H358 eGFP-delta133p53alpha fluorescence, 24 h; activation: hits give high values
How it was run: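 NCI-H358 cells pre-induced 24 h with 10 ng/ml doxycycline for eGFP-delta133p53alpha, plated dox-free and exposed 24 h at 37C to titrated compounds. Fixed, Hoechst-stained; gated GFP peak intensity by laser scanning cytometry, normalized to DMSO (0%) and 57.5 uM 5-azacytidine (100%).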

Chain of Cellular tumor antigen p53 (Homo sapiens) (P04637 whole entry, looked up): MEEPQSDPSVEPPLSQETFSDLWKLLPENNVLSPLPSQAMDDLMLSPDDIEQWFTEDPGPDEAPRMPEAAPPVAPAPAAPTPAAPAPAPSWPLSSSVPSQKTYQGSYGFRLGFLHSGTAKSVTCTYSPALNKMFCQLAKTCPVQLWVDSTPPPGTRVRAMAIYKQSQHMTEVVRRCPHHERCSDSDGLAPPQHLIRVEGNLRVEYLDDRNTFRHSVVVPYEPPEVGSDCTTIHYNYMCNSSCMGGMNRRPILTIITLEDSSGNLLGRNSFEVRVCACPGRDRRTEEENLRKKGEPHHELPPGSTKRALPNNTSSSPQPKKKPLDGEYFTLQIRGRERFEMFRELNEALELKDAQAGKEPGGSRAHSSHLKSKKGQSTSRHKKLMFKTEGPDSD

Row | SMILES | activation
1 | CCCCCCCC/C=C/C(=O)O | -2.82%
2 | O=C(O)P(=O)(O)O | -13%
3 | Cc1c(Cl)cccc1Nc1ccccc1C(=O)O | 8.47%
4 | O=C(O)c1cn(C2CC2)c2cc(Cl)c(F)cc2c1=O | 11.9%
5 | O=C1NC(=O)C(=Cc2ccc3nccc(-c4ccncc4)c3c2)S1 | 3.34%
6 | CC(=O)Nc1ccc(/C=N/NC(N)=S)cc1 | -14.2%
7 | CCc1cccc2c(CCO)c[nH]c12 | -27.7%
8 | CCCc1ncc(C(=O)O)s1 | -8.37%
9 | N[C@H](C(=O)O)c1ccc(O)cc1 | -13.4%
10 | CCOCCn1c(C2CCN(CCc3ccc(C(C)(C)C(=O)O)cc3)CC2)nc2ccccc21 | -6.69%
11 | COc1cc([C@@H]2c3cc4c(cc3[C@@H](O[C@@H]3O[C@@H]5CO[C@@H](c6cccs6)O[C@@H]5[C@H](O)[C@@H]3O)[C@H]3COC(=O)[C@H]23)OCO4)cc(OC)c1O | -12.2%
12 | COc1cc(NS(=O)(=O)c2ccc(N)cc2)nc(OC)n1 | -0.195%
13 | C[C@@H](N)C(=O)O | 5.02%
14 | CC1(C)O[C@@H]2C[C@H]3[C@@H]4CCC5=CC(=O)CC[C@]5(C)[C@@]4(F)[C@@H](O)C[C@]3(C)[C@]2(C(=O)CCl)O1 | -1.67%
15 | Cc1c(C(C)C)c(=O)n(-c2ccccc2)n1C | -13.4%
16 | COc1ccc2nc(SCc3ncc(C)c(OC)c3C)[nH]c2c1 | 7.34%
17 | COc1cc(N)c(Cl)cc1C(=O)NC1CCN(CCCOc2ccc(F)cc2)CC1OC (stereo not given) | 13%
18 | CC(=O)OCC(=O)[C@@]1(O)CC[C@H]2[C@@H]3CCC4=CC(=O)C=C[C@]4(C)[C@@]3(F)[C@@H](O)C[C@@]21C | -10.7%
19 | COC(=O)c1ccc(NC(C)=O)cc1OC | -12.6%
20 | COc1cc(Cl)cn2c(-c3cccc(NC4CNC4)n3)cnc12 | -0.246%

Row | SMILES | activation
21 | Cc1ccccc1C(C(=O)NC1CCCC1)N(C(=O)Cn1cnc2ccccc21)c1cccc(F)c1 (stereo not given) | -4.95%
22 | O=C(O)C(=O)Nc1cccc(C2=NN=N[N]2)c1 | 19.6%
23 | Cc1c(-c2cccc3c(CCCOc4cccc5ccccc45)c(C(=O)O)n(Cc4cccnc4)c23)c(COc2ccc(N3CCN([S+](=O)([O-])N(C)C)CC3)cc2)nn1C | -39.2%
24 | CC(C)C[C@@H](N)C(=O)O | -14.2%
25 | C[C@]12CCC3=C4CCC(=O)C=C4CC[C@@H]3[C@H]1CC[C@@]2(O)CC#N | 7.95%
26 | Oc1ccc(CCNCCCCCCNCCc2ccccc2)cc1O | 0%
27 | N#CCC(=O)NN | 15.9%
28 | CC(=O)O[C@H]1C[C@@H]2CC[C@H]3[C@H]4C[C@H]([N+]5(C)CCCCC5)[C@@H](OC(C)=O)[C@@]4(C)CC[C@@H]3[C@@]2(C)C[C@H]1N1CCCCC1 | -4.56%
29 | O=C(CCCN1CCC(O)(c2ccc(Br)cc2)CC1)c1ccc(F)cc1 | 3.35%
30 | O=C(CCc1ccc(O)cc1)c1c(O)cc(O)cc1O[C@@H]1O[C@H](CO)[C@H](O)[C@H](O)[C@H]1O | 1.26%
31 | CCNC(=O)Nc1ccc(Oc2ncnc(N)c2C=NOC)cc1Cl | -10.2%
32 | C=CC1=C(C(=O)O)N2C(=O)[C@@H](NC(=O)C(=NO)c3csc(N)n3)[C@H]2SC1 | -4.61%
33 | NC(=O)c1ncn([C@@H]2O[C@H](CO)[C@@H](O)[C@@H]2O)n1 | -6.05%
34 | O=C(O)c1cc(=O)c2ccccc2o1 | 2.51%
35 | CC(=O)CC/C=C(\C)CC/C=C(\C)CC/C=C(\C)CCC=C(C)C | -15.3%
36 | Cc1ccc(S(=O)(=O)NC(=O)NC2CCCCCCC2)cc1 | -3.95%
37 | CN(C)CCOc1ccc(-c2nc(-c3ccc4c(c3)CCC4=NO)c(-c3ccncc3)[nH]2)cc1 | -18.7%
38 | Cc1c(N(C)CS(=O)(=O)O)c(=O)n(-c2ccccc2)n1C | -7.34%
39 | NC(=O)N/N=C/c1ccc([N+](=O)[O-])o1 | 16.7% and -23.4%
40 | COc1cc2c(cc1OC)C(C(C(=O)N(CCc1ccc(OC)c(OC)c1OC)CCc1ccc(OC)c(OC)c1OC)c1ccccc1)=NCC2 (stereo not given) | 3.95%
